# The list is not random: actives were taken first. Their share in the collection is about 3.7%.
# Kir21 inh = inhibitors of mouse Kir2.1 inward-rectifier potassium channel. Inward rectifier potassium channel 2 (Mus musculus), P35561. HEK293-Kir2.1, FluxOR thallium flux fluorescence; hits give low values. B-score at 10 µM. 0.85% of 310,000 active. AID 1672, 2009;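 active = fluorescence ratio B-score at or below minus 3 SD of library scores, with starting-brightness B-score within 2 SD, cut at about -4.2 in these data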;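 note: channel flux triggered by added potassium and thallium sulfate stimulus; B-score of peak minus minimum fluorescence over baseline after thallium stimulus; more negative B-score means stronger Kir2.1 block with less thallium influx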
# ANO1 activ = TMEM16A chloride channel activators or potentiators, primary screen, cell-based, HTS | HEK293 TMEM16A/YFP-H148Q/I152L, iodide quench fluorescence; hits give low values | B-score at 10 µM | 0.3% of 340,000 active;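 active = fluorescence-ratio B-score plate-corrected deviation score at least 3 library SD below zero, with starting fluorescence score within 5 deviations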;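 note: channel opened by trigger with iodide after compound preincubation; score built on the fluorescence ratio of max minus min over baseline; more negative score means more quench and so TMEM16A activation or potentiation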
# Target sequence (Q8BHY3 whole entry, looked up): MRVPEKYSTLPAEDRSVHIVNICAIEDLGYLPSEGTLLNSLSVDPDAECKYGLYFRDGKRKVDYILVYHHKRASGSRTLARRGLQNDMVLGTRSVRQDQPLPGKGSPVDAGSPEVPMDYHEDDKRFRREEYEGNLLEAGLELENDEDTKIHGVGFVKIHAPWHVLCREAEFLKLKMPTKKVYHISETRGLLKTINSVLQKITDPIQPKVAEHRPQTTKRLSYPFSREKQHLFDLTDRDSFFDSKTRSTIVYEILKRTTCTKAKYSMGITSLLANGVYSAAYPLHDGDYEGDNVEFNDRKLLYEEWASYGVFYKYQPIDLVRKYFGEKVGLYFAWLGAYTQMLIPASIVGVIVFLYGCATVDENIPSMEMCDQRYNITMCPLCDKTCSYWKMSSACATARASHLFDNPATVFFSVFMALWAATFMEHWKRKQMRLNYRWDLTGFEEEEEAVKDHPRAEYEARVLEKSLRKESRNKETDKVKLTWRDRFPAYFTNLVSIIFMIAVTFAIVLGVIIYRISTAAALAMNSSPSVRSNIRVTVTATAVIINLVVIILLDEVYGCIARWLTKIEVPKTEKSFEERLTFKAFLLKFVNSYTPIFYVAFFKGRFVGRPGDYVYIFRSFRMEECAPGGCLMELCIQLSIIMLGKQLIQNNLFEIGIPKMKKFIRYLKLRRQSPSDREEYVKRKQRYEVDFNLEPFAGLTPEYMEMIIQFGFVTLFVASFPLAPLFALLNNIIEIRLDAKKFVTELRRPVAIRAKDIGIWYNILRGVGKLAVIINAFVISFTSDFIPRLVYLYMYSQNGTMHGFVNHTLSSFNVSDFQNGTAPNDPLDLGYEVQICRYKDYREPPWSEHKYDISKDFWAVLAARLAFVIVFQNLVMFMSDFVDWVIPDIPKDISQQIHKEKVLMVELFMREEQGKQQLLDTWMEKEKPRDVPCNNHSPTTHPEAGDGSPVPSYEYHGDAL
# GPR7 antagonist = GPR7 receptor antagonists, primary screen, cell-based, fluorescence, single concentration; GPR7-expressing cells, fluorescence antagonist assay; inhibition, % at 4.4 µM; 1.1% of 290,000 active; AID 1861, 2009; in the data active = inhibition above about 16%, passing the limit was not always enough;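 note: cells stimulated with the agonist NPW; 0% = agonist with vehicle and 100% = vehicle without agonist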
# CHT inh = inhibitors of human choline transporter CHT; CHT-expressing cells, membrane potential dye, choline response; hits give low values; B-score at 10 µM; 0.86% of 310,000 active; High affinity choline transporter 1 (Homo sapiens), Q9GZV3;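 active = B-score over 3 SD under the library average, and starting fluorescence ratio not unusually high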;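 note: choline stimulus applied at its EC90 after an EC20 pre-addition; B-score computed on integrated fluorescence ratio after choline addition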
# ANO1 block = TMEM16A chloride channel inhibitors, primary screen, cell-based, HTS; Anoctamin-1 (Mus musculus), Q8BHY3; HEK293 TMEM16A/YFP iodide influx fluorescence, ionomycin; normalized B-score (activity score, 25-100; higher = stronger inhibition) at 10 µM; 1.2% of 310,000 active;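 active = ratio plate-corrected score three or more library SD toward inhibition, starting fluorescence score within five deviations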;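 note: score derived from kinetic fluorescence span divided by baseline fluorescence per well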
# CHT PAM = CHT positive allosteric modulators, primary screen, cell-based, membrane potential dye, choline EC20; B-score at 10 µM; 0.49% of 310,000 active; AID 488977, 2010; High affinity choline transporter 1 (Homo sapiens), Q9GZV3; CHT-expressing cells; hits give high values; LV-AA mutant CHT in HEK293 cells;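 active = initial fluorescence not abnormally high and integrated response B-score, plate-corrected, over 3 SD above library mean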
# TMEM16A reconf = TMEM16A chloride channel inhibitors, confirmation, cell-based, re-confirmation | shares compounds with ANO1 block | HEK293 TMEM16A/YFP-H148Q, iodide quench fluorescence; ionomycin added to raise cell calcium | inhibition, % at 10 µM | 39% of 2,300 active | AID 652189, 2013;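 active = mean duplicate percent inhibition, scaled so buffer wells are 0 and the reference blocker 100, over three buffer SD above buffer mean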
# HEK293 Ca mobil = calcium mobilization in TMEM16A/YFP HEK293 cells, confirmation, counter-screen for TMEM16A inhibitor project. AID 652231, 2013. calcium response (% of ionomycin), % at 10 µM. 2% of 2,300 active. shares compounds with ANO1 block. Fluo4 calcium mobilization;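 active = duplicate-averaged calcium signal over 20% of the ionomycin maximum, relative to buffer baseline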;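 note: each well's signal is peak minus trough fluorescence divided by its pre-addition baseline; 0% = buffer wells and 100% = ionomycin wells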
# Parental YFP cnt = iodide YFP quench changes in parental YFP-HEK293, counter-screen for TMEM16A inhibitor project, cell-based; 2,300 tested, under 10 active; shares compounds with ANO1 block; ionomycin; YFP ratio F(max-min)/F0 at 10 µM;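 active = yellow fluorescent protein signal ratio exceeding the buffer control mean by over 5 SD of those controls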;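 note: ratio is mean of duplicate wells from kinetic YFP trace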
# ClC-1 inh = ClC-1 chloride channel inhibition, selectivity assay for TMEM16A inhibitor project, cell-based, voltage-dependent ClC-1; shares compounds with ANO1 block; CHO ClC-1-YFP, iodide influx fluorescence quench; iodide control reads 0, buffer control 100; ratio percent, % at 10 µM; 2,300 tested, under 10 active;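 active = duplicate-mean ratio percent above the mean of iodide-only control wells, which defines zero, plus 5 of their SD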;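 note: higher percent means stronger block of ClC-1 iodide influx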
# * hit, by the source's call; i = inactive; · = no result shown.
SMILES,Kir21 inh,ANO1 activ,GPR7 antagonist,CHT inh,ANO1 block,CHT PAM,TMEM16A reconf,HEK293 Ca mobil,Parental YFP cnt,ClC-1 inh
CCOC(=O)C1(Cc2cccc(OC)c2)CCCN(C(=O)CSC)C1 (stereo unspecified),0.69,i,0,i,i,i,·,·,·,·
CN(CC(=O)Nc1ccc(Cl)cc1)C(=O)c1cccc(S(=O)(=O)N2CCN(Cc3ccccc3)CC2)c1,-0.82,i,·,i,25*,i,i,i,-1.1,-9
COc1ccccc1C(=O)NCCCN1CCCC1=O,0.14,i,8,i,25*,i,i,i,-1.1,-16
CCCc1cc(=O)oc2cc(C)cc(OCC(=O)NCCCn3ccnc3)c12,-1,i,-16,i,i,i,·,·,·,·
O=C(c1ccc2c(c1)OCCO2)N1CCCC(CNS(=O)(=O)c2cccs2)C1 (stereo unspecified),-1,i,-4,i,i,i,·,·,·,·
Cc1ccc(CSc2nc3nc(C)cc(C)n3n2)cc1,0.14,i,-7,i,i,i,·,·,·,·
Cc1cc(C(=O)OCC(=O)Nc2ccc(F)cc2F)c(C)o1,-0.75,i,-5,i,100*,i,i,i,-0.87,-16
O=C(CSc1nnc(Nc2ccccc2)s1)Nc1ccc(S(=O)(=O)N2CCOCC2)cc1,0.18,i,-6,i,25*,i,i,i,-1,-9
COC(=O)c1ccc(CNC(=O)COC(=O)CC23CC4CC(CC(Br)(C4)C2)C3)cc1,-0.3,i,3,i,25*,i,i,i,-0.92,-12
CN(C)C(=O)c1ccc(NC(=O)c2cccc(S(=O)(=O)N3CCN(Cc4ccccc4)CC3)c2)cc1,·,i,·,·,·,·,·,·,·,·
Cc1cccnc1CN1CCN(C(=O)c2cc(COc3ccc4ncccc4c3)on2)CC1,-0.36,i,-9,i,25*,i,22%*,i,-1.1,-40
COC(=O)c1ccc(NC(=O)CSC2=NC(=O)C(c3ccccc3)C(=O)N2)cc1 (stereo unspecified),-1.2,i,-14,i,i,i,·,·,·,·
O=C(COC(=O)c1ccccc1Br)NCc1ccccc1,-0.63,i,0,i,i,i,·,·,·,·
Nn1c(SCC(=O)NC2CCS(=O)(=O)C2)nc2scc(-c3ccccc3)c2c1=O (stereo unspecified),·,i,·,·,·,·,·,·,·,·
O=C1CCCc2cc3c(cc21)CC1(C3)Cc2cc3c(cc2C1)C(=O)CCC3,-0.08,i,15,i,25*,i,20%*,i,-1.2,-10
CN(c1ccccc1)S(=O)(=O)c1ccc(C(=O)Nc2nnc(-c3ccc(F)cc3)o2)cc1,-1,·,-2,i,100*,i,18%*,i,-1,-8
NC(=O)CSc1nnc(NC(=O)c2cccc(S(=O)(=O)N3CCCCC3)c2)s1,0.28,i,-3,i,i,i,·,·,·,·
COc1ccc(-c2ccc(-c3nnc(Cc4ccc(OC)c(OC)c4)o3)cc2)cc1,1.3,i,8,i,25*,i,i,i,-1.3,-2
COc1cc2c(cc1OC)-c1cc(NC3CC3)nc(=O)n1CC2,0.06,i,-10,i,i,i,·,·,·,·
